# LANA DNA inh: KSHV C-LANA DNA binding inhibition; hit rate 0.078% among 340,000; inhibition, % at 9 µM; AID 504423; MBP-C-LANA/FAM-LBS DNA binding, fluorescence polarization;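 active = highest replicate inhibition at or above 60% at 9 µM, even if other replicates fall short; inactive = all replicates below 60% inhibition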;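 also: 0% = neutral control wells and 100% = 4 µM acridine orange control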
# Keap1 Nrf2 FP: Keap1-Nrf2 (human) interaction inhibition. Q14145. Keap1 Kelch-Nrf2 peptide fluorescence polarization, 1536-well. inhibition, % at 9.4 µM. hit rate 0.15% among 340,000. AID 504523; in the data active = inhibition above about 12%; inconclusive = no clear call, values can overlap the other calls; inactive = below about 7.3%;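 also: human Keap1 Kelch domain with fluorescein labeled Nrf2 9mer peptide probe; 0% = neutral control wells and 100% = peptide positive control; higher means more block of Keap1 binding to Nrf2 peptide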
# Target sequence (Q14145 whole entry, looked up, the tested form may be a part): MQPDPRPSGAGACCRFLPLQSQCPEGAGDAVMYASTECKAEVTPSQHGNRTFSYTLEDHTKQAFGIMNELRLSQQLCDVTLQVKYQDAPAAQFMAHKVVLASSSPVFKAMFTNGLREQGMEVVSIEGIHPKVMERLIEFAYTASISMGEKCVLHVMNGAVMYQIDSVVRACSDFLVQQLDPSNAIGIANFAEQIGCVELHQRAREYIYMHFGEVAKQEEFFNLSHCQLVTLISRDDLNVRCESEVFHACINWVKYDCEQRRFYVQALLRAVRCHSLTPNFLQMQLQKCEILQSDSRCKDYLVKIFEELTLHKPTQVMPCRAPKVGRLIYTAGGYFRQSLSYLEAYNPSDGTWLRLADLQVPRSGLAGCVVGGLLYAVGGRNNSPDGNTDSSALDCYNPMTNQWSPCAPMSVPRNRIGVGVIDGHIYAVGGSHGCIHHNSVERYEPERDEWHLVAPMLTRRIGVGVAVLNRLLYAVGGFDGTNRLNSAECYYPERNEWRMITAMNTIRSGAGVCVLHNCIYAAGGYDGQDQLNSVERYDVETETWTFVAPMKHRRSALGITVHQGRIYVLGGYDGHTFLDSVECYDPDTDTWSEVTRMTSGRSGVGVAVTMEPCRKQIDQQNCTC
# CRFBP-R2 block: blocks CRF-induced signaling of the CRF-BP/CRF-R2 complex; HEK293 CRF-R2/CRF-BP, CRF-induced calcium fluorescence; inhibition, % at 11.8 µM; hit rate 0.59% among 350,000; AID 588475;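 active = inhibition of the ligand-induced calcium signal above about 50% at the single tested concentration, limit read from the data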
# Cardiac RTF inh: cardiac RTF calcium desensitization; hit rate 0.12% among 340,000; inhibition, % at 7.15 µM; IANBD-labeled cardiac RTF, Ca2+ fluorescence;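 active = inhibition above the mean inhibition of all tested compounds plus 3 SD, cut at about 17% in these data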;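 also: assay run at fixed EC70 calcium of 1.6 mM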
# RTF Ca sens act: increases calcium sensitivity of human cardiac regulated thin filaments. activation, % at 7.2 µM. AID 493008. P19429+P45379. IANBD-labeled TnC RTF fluorescence at EC20 calcium; 0% EC20 calcium, 100% full calcium. hit rate 0.24% among 340,000;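 active = activation above the mean over all tested compounds plus 3 SD, cut at about 30% in these data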;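 also: rise in fluorescence read as greater calcium sensitivity of cardiac thin filaments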
# CRFR2-BP ag: CRF-BP/CRF-R2 complex agonism; AID 588473; activation, % at 13.2 µM; HEK293 CRF-R2/CRF-BP, calcium dye fluorescence (FLIPR); percent of saturating CRF peptide response; hit rate 0.46% among 350,000;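 active = activation of at least 50%, plus an integration ratio under a set limit after plate pattern correction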;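 also: plate controls were neutral control wells without compound for no effect and CRF at EC100 for full effect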
# An asterisk follows results filed as active; i = inactive; ? = inconclusive; nt = not tested or not shown. In the library only some 1.3% were active in any assay of this set; here they are far more common.
SMILES,LANA DNA inh,Keap1 Nrf2 FP,CRFBP-R2 block,Cardiac RTF inh,RTF Ca sens act,CRFR2-BP ag
Brc1ccc(-c2nnc(Cc3ccccc3)o2)cc1,nt,nt,10,nt,nt,-4
CCOc1ccc(N2C(=O)c3cccnc3C2Nc2ccc(C)c(C)c2)cc1 (centres undefined),3,2,4,-6,5,-1
O=S(=O)(NCc1ccc(Cl)cc1)NCc1ccc(Cl)cc1,0,-2,15,-9,-2,-2
Cc1ccc(NC(=O)c2ccc3c(c2)NC(=O)CS3)nc1,1,-2,0,-2,-10,1
COC(=O)C(F)(F)Sc1c(C)[nH]c2ccccc12,-1,-1,52*,-4,4,0
CCCCOC(=O)c1cccc(NC(=O)CCC(=O)O)c1,-1,3,12,-1,0,-1
CC(=O)Nc1ccc(NC(=O)C(C)OC(=O)C2CCCCC2)cc1 (centres undefined),-1,1,52*,2,-2,-6
Cc1ccnc(NC(=O)COc2c(C)cc(C)cc2[N+](=O)[O-])c1,0,-2,1,11,4,0
COc1cc(OC)c2ccc(=O)oc2c1C(CCN1CCOCC1)c1ccc2c(c1)OCO2 (centres undefined),-1,2,76*,-5,1,-3
Cc1ccc(NC(=O)CSc2nc(NS(=O)(=O)c3ccc(C)cc3)cc(=O)[nH]2)cc1,2,-4,11,-4,-3,0
COc1ccc(C2CCCN2C(=S)Nc2ccc(C)c(C)c2)cc1OC (centres undefined),-1,-4,33,-21,9,-1
O=C(O)c1ccccc1-c1c2cc(I)c(=O)c(I)c-2oc2c(I)c(O)c(I)cc12,-26,-339,-255,i,501*,243*
COCCNc1nc2c(S(=O)(=O)c3cc(C)ccc3C)nnn2c2ccccc12,1,0,50*,4,-1,0
COc1cc2c(cc1NC(=S)Nc1cccc3ccccc13)oc1ccccc12,-1,-4,5,4,-4,-1
O=C(/C=C/c1ccccc1)NCC(=O)N/N=C\c1cccnc1,1,-3,-6,-3,-9,-1
CC(C)COc1ccc(/C=C2/Sc3ccccc3C2=O)cc1,5,5,41,-12,-1,-2
O=C(Nc1sc(-c2ccccc2)cc1C(=O)O)c1ccccc1,1,3,52*,3,0,-2
CCC1CCCCN1C(=O)COC(=O)COc1ccc(Br)cc1 (centres undefined),1,-1,33,0,1,93*
COc1ccccc1-c1c(NC(=O)C(C)C)n(C)c2ccccc2c1=O,9,-1,106*,4,-1,-1
CCOc1cc(/C=C(/C#N)C(=O)Nc2ccc(O)cc2)cc(Br)c1O,-11,-44,-81,-9,7,96*
Cc1cc(C)cc(NC(=O)Cc2ccc(NC3=NC4CS(=O)(=O)CC4S3)cc2)c1 (centres undefined),-1,3,11,-2,-4,-1
COc1ccccc1C(=O)NNC1=C(C(=O)C(F)(F)F)CCC1,-1,-2,28,4,-2,62*
CC(C)Sc1ccc([N+](=O)[O-])cc1C(=O)Nc1ccncc1,-1,-4,-19,-1,3,-1
COc1cc(-c2cc(C(=O)Nc3ccc(C)c(S(=O)(=O)N4CCOCC4)c3)c3ccccc3n2)cc(OC)c1OC,1,-6,-2,-4,0,8
CCOc1ccccc1N(CC(=O)Nc1ccc(OC)c(OC)c1)S(=O)(=O)c1ccccc1,0,-4,0,5,52*,-3
Cc1cccc(C)c1N1CCN(C(=O)c2ccc3c(c2)OCO3)CC1,0,0,61*,1,-3,0
Cc1cccc(NC(=O)c2cc(S(=O)(=O)c3ccccc3)ccc2Cl)c1,1,2,62*,-1,3,1
C/C(=C\c1ccccc1)CN1CCC(C(=O)N2CCCCC2)CC1,-1,1,96*,-3,-2,-3
COc1ccc(C2C(C#N)=C(N)Oc3cc(O)ccc32)cc1C (centres undefined),4,0,-32,-3,-4,55*
COc1ccc2c(CC#N)c[nH]c2c1,-1,-6,-75,8,5,78*

# Compound activity: PubChem, several laboratories
